For orientation: inhibition means the change of the read-out against control, counted positive when it falls.

Several values for one entry are separate records, joined by “and”; a condition that tells them apart may be missing. Equal entries are not always repeated. Out of some 330,000 compounds screened, about 1,500 (0.45%) were called active. What follows is part of a selection rich in actives, with near analogues and random picks from the rest. Unmarked numbers belong to inactive results. No stated cut-off is given here; in the data, active means inhibition above about 45% (passing the limit was not always enough); inconclusive means no clear call, values can overlap the other calls.

The target of the assay is Ubiquitin-conjugating enzyme E2 N (Homo sapiens) (UniProt P61088). Nature of the assay: blockers of UBC13 ubiquitin chain synthesis – biochemical, TR-FRET, uHTS, primary screen (AID 485273). As to conditions: UBC13 polyubiquitin chain formation, at 20 µM, active compounds read high.
Ubiquitin-conjugating enzyme E2 N (Homo sapiens), sequence (P61088 whole entry, looked up): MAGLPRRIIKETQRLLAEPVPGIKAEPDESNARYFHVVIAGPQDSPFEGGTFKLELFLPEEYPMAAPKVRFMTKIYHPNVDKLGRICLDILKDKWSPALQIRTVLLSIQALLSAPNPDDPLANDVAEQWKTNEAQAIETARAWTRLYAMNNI
As for `O=C(Nc1ccc(F)cc1)C(=O)c1cn(CC(=O)N2CCOCC2)c2ccccc12`, the inhibition is -4.6%.

For the compound `O=C(COC(=O)Cn1cnc2ccccc2c1=O)NCc1ccccc1Cl`, the inhibition was 45.4% (active).

On to `CCN(CC)CCN(C(=O)c1cccc([N+](=O)[O-])c1)c1nc2ccc(OC)cc2s1`, for which the inhibition was -0.4%. With `CCOC(=O)c1ccc(NC(=O)c2nc[nH]c2C(=O)NCc2ccccc2)cc1`, the inhibition is 65% (active). As to `COc1ccc(-c2sc3ccccc3c2-c2ccc(OCCN3CCOCC3)cc2)cc1`, the inhibition is 54.3% (active). On to `COC(=O)c1cc(-c2cccs2)nc2ccccc12`, for which the inhibition is 45.2% (active).

With `CC1CN(C(=O)CCC(=O)NCCCN2CCC(Cc3ccccc3)CC2)c2cc(Cl)ccc2O1` (configuration not stated), the inhibition is 64.4% (active). For the compound `CN(C)[C@@H]1C(=O)C(C(N)=O)=C(O)[C@@]2(O)C(=O)C3=C(O)c4c(O)ccc(Cl)c4[C@@H](O)[C@H]3C[C@@H]12`, the inhibition was 6.5%. Take `COc1ccc(-n2nnnc2-c2nc3ccccc3s2)cc1`: the inhibition was 53.4% (active). In the case of `CC(C)(C)CN1C(=O)C(=O)NC[C@H]1Cc1cccc2ccccc12` it was 4%; in that of `COc1ccccc1C(=O)NC(CCSC)C(=O)NNC(=O)c1csc(N2CCOCC2)n1` (configuration not stated), 4.2%. Consider `Cc1c(C(=O)Nc2ccccc2)sc2nc3n(c(=O)c12)CCCCC3`, for which the inhibition is -3%. In the case of `COC(=O)CNC(=O)c1cc(-c2ccncc2)nc2ccccc12`, the inhibition is -0.6%. Take `O=C(O)c1ccc(F)c(S(=O)(=O)Nc2ccccc2)c1`: the inhibition is 4%. On to `CCOC(=O)CNC(=O)CN1C(=O)CCSc2ccccc21`, for which the inhibition is 8.8%. Turning to `CCOc1cc(S(=O)(=O)NC2CC(C)(C)NC(C)(C)C2)ccc1F`, the inhibition is 7.3%. In the case of `O=C(CN1C(=O)CCC1=O)Nc1ccc(S(=O)(=O)N2CCOCC2)cc1`, the inhibition was 0.4%. In the case of `CCCCn1c(N)c(N(CC)C(=O)c2ccccc2C(F)(F)F)c(=O)[nH]c1=O` it was -4.3%; in that of `Cc1ccc2nc(Nc3ccccc3O)nc(-c3ccccc3)c2c1`, 0.7%. Regarding `CCn1c(SCc2cc(=O)n3ccsc3n2)nc2ccccc21`, the inhibition is 3%. In the case of `CCN(CC)CCNC(=O)CCCCCn1c(=O)[nH]c2cc(C(=O)OC)ccc2c1=O`, the inhibition was 9.7%. As for `O=C(CCNS(=O)(=O)c1ccc(Br)cc1)NCC1CCCO1` (configuration not stated), the inhibition is 1.5%. Consider `CN(CCc1ccccn1)C(=O)c1ccc(OC2CCN(Cc3ccccn3)CC2)cc1`, for which the inhibition is 1.2%. As to `NC(N)=Nc1nc(-c2ccccc2)c2cc(Cl)ccc2n1`, the inhibition was 51.4% (active). As for `O=C1c2cccc3cccc(c23)C(=O)N1CCCCCc1n[nH]c(=S)o1`, the inhibition is -1.2%. As for `COc1ccc(C2=NN(c3nc4ccccc4s3)C(=O)C2)cc1`, the inhibition is -13.1%. `COc1ccc(C=C(C#N)C#N)c(CSc2ccccn2)c1`: the inhibition is 3.1%.

As to `CCOCCCNC(=O)C(=O)NCCCOCC`, the inhibition is -2.5%. Turning to `CCCNC(=O)NC(=O)COC(=O)CC(NC(N)=O)c1ccc(Cl)cc1` (configuration not stated), the inhibition is 1%. As to `COc1ccccc1N(C)S(=O)(=O)c1ccc(Cl)c(C(=O)N2CCC(C(N)=O)CC2)c1`, the inhibition was 1.7%.

Consider `CC(C)n1cnc2c(Nc3cccc(Cl)c3)nc(N(CCO)CCCO)nc21`, for which the inhibition was 64.8% (active). In the case of `COc1ccc(N2CCN(C(=O)CNC(=O)c3ccc(C(C)(C)C)cc3)CC2)cc1` it was 12.3%; in that of `O=C1CC(Cc2ccc(Cl)cc2)C(=O)N1c1cc(Cl)ccn1` (configuration not stated), 0%.

Take `FC(F)(F)c1ccnc(Oc2ccc(C3=NCCS3)cc2)c1`: the inhibition was 7.6%.

As to `CC1CCCN(C(C(=O)Nc2ccc(C(C)C)cc2)c2ccc3c(c2)OCO3)C1` (configuration not stated), the inhibition is 9%.

With `COc1ccc2c(CC(=O)NNC(=O)c3ccccc3F)coc2c1`, the inhibition was 7.9%.

As to `CCOc1ccccc1N1CN(Cc2ccccc2)CNC1=S`, the inhibition is -1.7%. Under `Cc1ccc(-c2noc(CCC(=O)Nc3ccccc3N3CCN(C)CC3)n2)cc1` stands 71.9% (active). Consider `CC(OC(=O)CNC(=O)c1ccco1)C(=O)Nc1ccc(Cl)cn1` (configuration not stated), for which the inhibition was -3.2%. With `CN(C)c1ccnc2sc3c(=O)n(Cc4ccccc4)cnc3c12`, the inhibition was 48% (active). Take `COc1ccc(C(=O)N(C)CC(O)c2ccccc2)cc1OC1CCN(C(C)=O)CC1` (configuration not stated): the inhibition is -0.4%. With `C#CCOCCOCCOCCNc1nc(N2CCN(C(=O)C([C@@H](C)CC)n3cc(C(N)COC(=O)C(F)(F)F)nn3)CC2)nc(N2CCN(C(=O)[C@H](CCCCN)n3cc(C(N)CC(C)C)nn3)CC2)n1` (some centres not stated), the inhibition is 108% (active). Turning to `Cc1ccc(N(C(=O)Cc2cccs2)C(C(=O)NCC2CCCO2)c2ccncc2)cc1` (configuration not stated), the inhibition is -4.7%. In the case of `COc1ccc(-c2nnc3ccc(SCc4ccccc4)nn23)cc1`, the inhibition was 49.1% (active). As for `CCN(CC)S(=O)(=O)c1ccc2[nH]c(=O)cc(C(=O)N(C)C3CCS(=O)(=O)C3)c2c1` (configuration not stated), the inhibition is -6.2%. For the compound `CC(=O)NC(Cc1ccc(F)c(F)c1)C(=O)NC1CCN(c2nnnn2-c2ccccc2)CC1` (configuration not stated), the inhibition is -5.3%. As to `Cc1ccccc1-n1cc(CNC(=O)C2CCC(=O)N(C3CC3)C2)cn1` (configuration not stated), the inhibition was 8.4%. With `COc1ccc(-n2nc(C(=O)Nc3cc(OC)c(OC)c(OC)c3)c3ccccc3c2=O)c(OC)c1`, the inhibition is 21.2%. Under `N#CCc1ccc(NC(=O)c2ccccc2C(=O)Nc2ccc(CC#N)cc2)cc1` stands 2.2%; under `O=C(O)/C(=C/c1cccnc1)NC(=O)c1ccccc1`, 7.7%; under `CCOC(=O)c1cccc(NS(=O)(=O)c2c(C(=O)N3CCCCCC3)c(C)n(C)c2C)c1`, 46.1% (active).

In the case of `CC(Oc1ccccc1)C(=O)Nc1oc(-c2ccco2)c(-c2ccco2)c1C#N` (configuration not stated), the inhibition is -15.8%. In the case of `CCN1CCCC1CNC(=O)c1cc2c(=O)n(C)c3ccccc3c2n1C` (configuration not stated) it was 30.3%; in that of `Cc1ccc(N(C(=O)c2snc(C(N)=O)c2N)C(C(=O)NCC2CCCO2)c2c[nH]c3ccccc23)cc1` (configuration not stated), 75% (active). As to `CN(C)CCN(C(=O)CN1C(=O)c2ccccc2C1=O)c1nc2cc3c(cc2s1)OCCO3`, the inhibition was 6.7%. As to `CC(=O)c1cccc(NC(=O)C2CCCN2S(=O)(=O)c2cccc3nsnc23)c1` (configuration not stated), the inhibition is -4.7%. As for `CCCCCCCC1(C)NC(=O)N(CC(=O)Nc2cc(C)on2)C1=O` (configuration not stated), the inhibition is 3.7%. `COc1ccccc1C(=O)Nc1ccc(Nc2ccccc2)cc1`: the inhibition is 7.8%. Take `N[C@@H](Cc1ccccc1)C(=O)N1CCC(C(=O)NCC(=O)Nc2ccc(F)cc2)CC1`: the inhibition is -7.5%.

For the compound `COc1cccc(OCc2cc(/C=N/NC(=O)c3nc(Cl)c(Cl)c(N)c3Cl)ccc2OC)c1`, the inhibition was -21.4%.

On to `O=C1OC(OC(=O)c2ccccc2Br)C(N2CCOCC2)=C1Cl` (configuration not stated), for which the inhibition is 15.6%. `O=C(c1ccccc1)N1CCC(CC2CC(c3ccc(Cl)cc3)=NO2)(C(=O)NCC2CCCCC2)CC1` (configuration not stated): the inhibition was 4.7%. For the compound `CCn1cc(C(=O)NCC(=O)NC(C)(C)CO)c(=O)c2cc3c(cc21)OCO3`, the inhibition was 3.5%.

Turning to `CCN(CC)CCC(c1cc(OC)c(OC)c(OC)c1)c1c(OC)cc(OC)c2c(-c3ccccc3)cc(=O)oc12` (configuration not stated), the inhibition was 50.2% (active). `O=C(CCC(=O)c1ccccc1)NCc1cccc(C(F)(F)F)c1`: the inhibition is -0.5%. On to `Cc1ccc2c(c1)N(CC(=O)N1CCC(O)CC1)C(=O)CO2`, for which the inhibition was -0.3%. In the case of `Cc1cccc(N(C(=O)c2sc(C)nc2C)C(C(=O)NCC2CCCO2)c2ccccc2)c1` (configuration not stated), the inhibition is 2.5%. In the case of `Cn1c(C(=O)NCCc2ccsc2)cc2c(=O)n(C)c3ccccc3c21`, the inhibition is 20.8%.

For `COc1cccc(NC(=O)CN(C)C(=O)c2cc(C3CC3)nn2-c2ccccc2)c1`, the inhibition is -2.2%. Turning to `Cn1c(SCC(=O)C(C)(C)C)nnc1-c1ccccn1`, the inhibition was 2.2%.

Turning to `O=C(Cn1c[n+](CC(=O)c2ccc([N+](=O)[O-])cc2)cn1)c1ccc([N+](=O)[O-])cc1`, the inhibition was -18.4% and -8%. In the case of `CC1(C)NC(=O)N(CC(=O)Nc2cc(C(F)(F)F)cc(C(F)(F)F)c2)C1=O` it was 0.4%; in that of `CCc1ccc2nc(N(CCCN(C)C)C(=O)c3ccc4c(c3)OCCO4)sc2c1`, 21.3%.

Take `OCCN(Cc1ccccc1)Cc1ccc(Cl)cc1`: the inhibition was 5.2%. In the case of `COc1ccc(C(CNC(=O)c2cccc(S(=O)(=O)Nc3ccccc3Cl)c2)N2CCOCC2)cc1` (configuration not stated) it was 2.8%; in that of `CNC(=O)c1sc(Nc2ccc(OCc3ccccc3)cc2)nc1C`, 6.9%; in that of `CN(C(=O)CN(CCO)CC(=O)N(C)C(C)(C)Cc1ccccc1)C(C)(C)Cc1ccccc1`, 57.3% (active).
